Consider 24 compounds from PubChem BioAssay AID1733 (National Center for Advancing Translational Sciences (NCATS), 2009).

Molecules are shown by their SMILES. Inconclusive results are not listed. A call without a number means that no potency is given here. Values without a mark were called inactive. Activity calls are given as the source filed them. Calls follow the shape of the dose curve; as a rule, active = well fitted inhibition curve with a large enough effect; inconclusive = small, poorly fitted or top-dose-only effect; inactive = flat fitted curve, though single readings scatter.

Sequence of Luciferin 4-monooxygenase (Photinus pyralis) (P08659 whole entry, looked up, canonical isoform): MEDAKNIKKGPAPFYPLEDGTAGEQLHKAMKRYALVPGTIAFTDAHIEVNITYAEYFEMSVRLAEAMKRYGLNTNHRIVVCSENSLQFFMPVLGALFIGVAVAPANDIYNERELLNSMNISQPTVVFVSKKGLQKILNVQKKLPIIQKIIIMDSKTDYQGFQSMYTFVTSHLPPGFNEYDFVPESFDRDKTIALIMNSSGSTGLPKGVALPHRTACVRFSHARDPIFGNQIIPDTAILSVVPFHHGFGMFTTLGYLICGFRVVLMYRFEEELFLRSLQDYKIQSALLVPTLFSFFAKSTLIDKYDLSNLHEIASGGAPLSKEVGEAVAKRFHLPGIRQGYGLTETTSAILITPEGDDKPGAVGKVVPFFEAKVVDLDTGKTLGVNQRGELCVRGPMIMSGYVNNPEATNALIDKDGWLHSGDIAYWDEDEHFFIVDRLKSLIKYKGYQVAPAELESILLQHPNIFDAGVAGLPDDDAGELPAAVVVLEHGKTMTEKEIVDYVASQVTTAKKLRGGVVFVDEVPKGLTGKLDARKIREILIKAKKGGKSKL

The target of the assay is Luciferin 4-monooxygenase (Photinus pyralis) (UniProt P08659). In words: Counterscreen Assay for Enhancers of SMN2 Splice Variant Expression: Interaction with Luciferase Reporter. The note with it: purified firefly luciferase, luminescence, 5 min; series mostly up to 40.3 µM. The text has this:
NIH Chemical Genomics Center [NCGC] NIH Molecular Libraries Probe Production centers Network [MLPCN] MLPCN Grant: R03 MH084179-01 Assay Submitter (PI): Elliot Androphy NCGC Assay Overview: Spinal muscular atrophy (SMA) is caused by insufficient levels of the survival motor neuron protein SMN. The SMN locus on chromosome 5q13 contains two inverted copies of SMN called SMN1 and SMN2 which are 99% identical at the amino acid level. SMN1 is a fully functional protein and SMN2 skips exon 7 90% of the time. Skipping of exon 7 produces non-functional protein product. 10% of the SMN2 protein includes exon 7 and is fully functional. In the SMA disease state, mutations in the SMN1 locus are the cause of the disease state. Because only 10% of SMN2 is of the fully functional form, it is not sufficient to overcome the deficiency produced by the loss of the SMN1 product. A therapy that either increases the amount of SMN2 product made increases the inclusion of exon 7 has been proposed for the treatment of SMA. We have designed an assay to identify small molecules that can increase the amount of functional SMN2 product by appending a luciferase reporter gene after the native SMN2 gene, such that inclusion of exon 7 in the expressed product places the luciferase sequence in frame, thus generating functional luciferase enzyme. One potential source of false positives in the primary screening assay is stabilization of the reporter luciferase via direct binding. This assay attempts to identify such compounds by screening directly for luciferase activity in the absence of the cellular system.
NCGC Assay Protocol Summary: The primary screen utilizes a luciferase reporter gene assay, combining the promoter and splicing based cassettes in tandem with the major portion of the native SMN1 cDNA, and then transfected into HEK293 cells. Compounds that modulate luciferase signal presumably modulate expression of […]. In this assay, we utilize purified firefly luciferase in lieu of a cellular reporter to identify compounds interacting directly with luciferase in the primary screen. Sequence, Parameter, Value, Description (1) Reagent, 2.5 uL, Enzyme in buffer (note A) (2) Compound, 23 nL, From stock solutions (3) Time, 5 minutes, Room temp (4) Reagent#2.5 ul, Luciferase detection reagent (note B) (5) Detector, 1 sec integrate, Luminescent read on Viewlux (note C) Sigma enzyme (1 mg) considered to be MW 61,000 diluted in 357 ul assay buffer to 50 uM stock. A - Enzyme and buffer consists of 50 mM Tris-acetate pH 7.6, 10 mM Mg acetate 0.05% BSA, 0.01% Tween and 5 nM firefly luciferase B - Detection reagent = britelite plus diluted 1:10 in PBS C - Viewlux settings were 1 second integration medium sensitivity Keywords: Spinal muscular atrophy, SMA, SMN2, high throughput screening, MLSMR, MLPCN, NIH Roadmap, qHTS and NCGC
Take `FC(F)C(F)(F)C1=CC(c2cccs2)=NCCN1`: the activity change, negative = inhibition is -4.71% [at 48.7 pM].
As to `Cc1ccc(-c2csc(NC(=O)C3CCN(S(=O)(=O)c4cccs4)CC3)n2)cc1`, the Potency was 8.91 µM (active).
Same read-out and setting: as for `Clc1ccc(-c2nnc(-c3ccccc3)nc2N2CCSCC2)cc1`, the figure is 11.2 µM (active).
For `COc1c(C)c2c(c(O)c1C/C=C(\C)CCC(=O)O)C(=O)OC2`, the Potency entry was “inactive”.
On the same count and under the same terms, as for `OCCCNc1nc(-c2ccc(Cl)cc2)nnc1-c1ccc(Br)cc1`, the entry is “inactive”; as for `CN(C)CCCN(C(=O)c1cccs1)c1nc(-c2ccccc2)cs1`, “inactive”.
The same measure, in the same setting: as for `COc1ccc(-c2csc(N3CCC(C(N)=O)(N4CCCCC4)CC3)n2)cc1`, the entry is “inactive”; as for `FC(F)(F)c1cccc(-c2nnc(-c3ccccc3)c(N3CCOCC3)n2)c1`, “inactive”; as for `Fc1ccc(Oc2nc(-c3ccccc3)nnc2C(F)(F)F)cc1`, 11.2 µM (active).
On the same count and under the same terms, as for `CCOc1c(Cl)cc(C(=O)Nc2ccccc2C(=O)O)cc1Cl`, the figure is 3.98 µM (active).
For the compound `O=S(=O)(NC1CCCc2ccccc21)c1cnc[nH]1` (centres undefined), the activity change, negative = inhibition was 3.43% [at 48.7 pM].
Consider `CCCCOC(C)n1cc(F)c(=O)[nH]c1=O` (centres undefined), for which the Potency result was “inactive”.
For `O=[N+]([O-])c1ccc(-c2nnc(-c3ccccc3)c(NCCCO)n2)cc1`, the Potency was 11.2 µM (active).
For the compound `O=C1CCC(C(=O)Nc2cccc3ccccc23)N1` (centres undefined), the activity change, negative = inhibition is 7.8% [at 48.7 pM].
For the compound `COc1nc(-c2ccc(Cl)cc2)nnc1C`, the Potency entry was “inactive”.
Same read-out and setting: as for `OCCCNc1nc(-c2ccc(Cl)cc2)nnc1-c1ccccc1`, the entry is “inactive”; as for `CC1CN(c2nc(-c3ccc(Br)cc3)nnc2-c2ccccc2)CC(C)N1` (centres undefined), “inactive”.
The same measure, in the same setting: as for `Cc1oncc1C(=O)Nc1ccc(C(F)(F)F)cc1`, the figure is 0.891 µM (active); as for `NC(=O)N1c2ccccc2C=Cc2ccccc21`, “inactive”.
On to `Nc1ccccc1-c1nnn(CC(=O)N2CCCc3ccccc32)n1`, for which the activity change, negative = inhibition is 2.12% [at 48.7 pM].
As for `COc1ccc(OC)c(-c2csc(N3CCC(c4ccccc4)CC3)n2)c1`, the Potency entry was “inactive”.
For the compound `O=c1cc(N2CCN(c3cccc(Cl)c3)CC2)[nH]c(=O)n1C1CCCCC1`, the activity change, negative = inhibition was -4.08% [at 48.7 pM].
Regarding `Nn1c(SCC(=O)NCCC2=CCCCC2)nnc1C1CCCCC1`, the activity change, negative = inhibition was 2.17% [at 48.7 pM].
Turning to `COc1cccc(NC(=O)CSc2nc3ccccc3nc2N2CCOCC2)c1`, the Potency result is “inactive”.
